Experimental data taken from PubChem BioAssay AID2390 (National Center for Advancing Translational Sciences (NCATS), 2010).
The other results are listed elsewhere or left out. A call without a number means that no potency is given here. Inconclusive results are not listed. Active and inactive are the calls of the source. Calls come from the whole dose curve; as a rule, active = well fitted inhibition curve with a large enough effect; inconclusive = small, poorly fitted or top-dose-only effect; inactive = no such curve, though single readings can be large or run the other way.

Biological target: Regulator of G-protein signaling 12 (Homo sapiens) (UniProt O14924)
Assay: Confirmation qHTS Assay for Inhibitors of RGS12 GoLoco Motif Activity (Red Fluorophore)
Details: Gai1/rhodamine-RGS12 GoLoco peptide fluorescence polarization; series mostly up to 57.1 µM
From the text: G-protein-coupled receptors (GPCRs) are major targets for drug discovery. The regulator of G-protein signaling (RGS)-protein family has important roles in GPCR signal transduction. RGS proteins contain a conserved RGS-box, which is often accompanied by other signaling regulatory elements. RGS proteins accelerate the deactivation of G proteins to reduce GPCR signaling; however, some also have an effector function and transmit signals. Combining GPCR agonists with RGS inhibitors should potentiate responses, and could markedly increase the agonist's regional specificity. The diversity of RGS proteins with highly localized and dynamically regulated distributions in brain makes them attractive targets for pharmacotherapy of central nervous system disorders. […] A complex of Gai1 and fluorescently labeled G-alpha-binding peptide (the "GoLoco motif") derived from RGS12 is incubated with library members. Inhibitors of the binding are detected by a decrease in the fluorescence polarization (FP) of the fluorophore. Protein was supplied by Prof. David Siderovski, University of North Carolina at Chapel Hill. This BioAssay is a confirmatory run of primary qHTS protocol (AID: 880). See following reference for more details: Kimple AJ, et al. Comb Chem High Throughput Screen. 2008 Jun;11(5):396-409. Assay Submitter: Siderovski, David P, University of North Carolina at Chapel Hill Screening Center PI: Austin, C.P. Screening Center: NIH Chemical Genomics Center [NCGC] NIH Grant: NS053754-01
Reagents/Controls: Assay Buffer: 10 mM Tris-HCl, 150 mM NaCl, 0.1 mM GDP (prepared fresh), and 0.05% NP40 at pH 7.5. […] 15 nM Rhodamine labeled peptide/25 nM protein in columns 1, 2, 5 - 48. Titration of unlabeled peptide control ([H][…][NH2], custom synthesized and HPLC-purified by Tufts University Core Facility) from 20 mM, then 1:2 dilution, 16-point in duplicate, pin-transferred to column 2, rows 1 to 32. Column 1 is neutral. Rhodamine-labeled peptide (Rhodamine-[…]-NH2) was custom-synthesized and HPLC-purified by Invitrogen (Carlsbad, CA). Assay Steps. Four uL of reagents were dispensed to 1536-well Greiner black solid-bottom plates. Compounds and controls (23 nL) were transferred via Kalypsys PinTool. The plates were incubated for 10 min at room temperature, and then read on ViewLux (Perkin-Elmer) High-throughput CCD imager using BODIPY for the rhodamine-labeled decapeptide probe. During dispense, reagent bottles were kept submerged into 4 deg C water bath and all liquid lines were covered with aluminum foil to minimize probe and protein degradation. All screening operations were performed on a Kalypsys robotic system (Kalypsys, Inc., San Diego, CA) containing one RX-130 and two RX-90 anthropomorphic robotic arms.

Sequence of Regulator of G-protein signaling 12 (Homo sapiens) (O14924 whole entry, looked up): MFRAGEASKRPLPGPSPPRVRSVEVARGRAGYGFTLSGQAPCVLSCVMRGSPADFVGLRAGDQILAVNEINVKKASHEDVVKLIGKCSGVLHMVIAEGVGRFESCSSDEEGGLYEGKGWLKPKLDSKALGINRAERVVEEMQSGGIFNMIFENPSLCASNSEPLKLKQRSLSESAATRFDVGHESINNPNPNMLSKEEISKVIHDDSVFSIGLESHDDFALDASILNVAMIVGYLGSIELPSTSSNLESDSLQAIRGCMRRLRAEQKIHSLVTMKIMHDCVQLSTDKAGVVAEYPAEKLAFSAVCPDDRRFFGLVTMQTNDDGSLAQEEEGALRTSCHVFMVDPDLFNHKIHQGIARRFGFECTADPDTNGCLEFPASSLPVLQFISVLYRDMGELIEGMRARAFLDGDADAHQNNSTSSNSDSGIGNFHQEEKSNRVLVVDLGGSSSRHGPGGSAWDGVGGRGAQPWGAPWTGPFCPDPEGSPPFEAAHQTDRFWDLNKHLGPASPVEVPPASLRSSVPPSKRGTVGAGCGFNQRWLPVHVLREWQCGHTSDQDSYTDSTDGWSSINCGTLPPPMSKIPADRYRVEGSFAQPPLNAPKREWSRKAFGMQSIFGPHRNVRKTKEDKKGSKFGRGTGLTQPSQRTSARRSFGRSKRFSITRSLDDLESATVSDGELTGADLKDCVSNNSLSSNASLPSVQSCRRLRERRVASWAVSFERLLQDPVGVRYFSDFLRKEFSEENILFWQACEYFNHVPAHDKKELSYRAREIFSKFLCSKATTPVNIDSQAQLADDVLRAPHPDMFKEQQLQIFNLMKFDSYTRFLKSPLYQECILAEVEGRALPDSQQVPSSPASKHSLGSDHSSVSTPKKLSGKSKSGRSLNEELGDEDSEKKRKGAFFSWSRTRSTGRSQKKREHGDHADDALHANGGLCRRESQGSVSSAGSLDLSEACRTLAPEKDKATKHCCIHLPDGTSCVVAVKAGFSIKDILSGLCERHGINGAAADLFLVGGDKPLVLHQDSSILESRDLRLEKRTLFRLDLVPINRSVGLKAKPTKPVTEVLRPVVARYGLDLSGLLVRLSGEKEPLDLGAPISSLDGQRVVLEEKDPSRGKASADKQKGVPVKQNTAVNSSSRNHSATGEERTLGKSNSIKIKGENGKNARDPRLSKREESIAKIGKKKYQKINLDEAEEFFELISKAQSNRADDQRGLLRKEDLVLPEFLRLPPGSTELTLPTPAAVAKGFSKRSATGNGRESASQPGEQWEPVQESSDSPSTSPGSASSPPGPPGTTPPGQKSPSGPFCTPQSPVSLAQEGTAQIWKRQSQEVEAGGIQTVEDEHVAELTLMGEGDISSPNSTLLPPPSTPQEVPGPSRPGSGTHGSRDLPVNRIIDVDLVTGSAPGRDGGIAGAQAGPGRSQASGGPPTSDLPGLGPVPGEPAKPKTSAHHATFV

Compound	Potency
Cc1nn(C)cc1N1C(=O)c2cccc3c(N)ccc(c23)C1=O	14.1 µM (active)
CCn1c(SCC(=O)NCc2ccco2)nnc1-c1ccc(N)cc1	inactive
Cc1cc2nc3c(=O)n(Cc4ccccc4)c(=O)[nH]c3nc2cc1N	3.98 µM (active)
O=C(Nc1cccc(Nc2nccc(Nc3cccc(C(F)(F)F)c3)n2)c1)C1CC1	inactive
